# Results from PubChem BioAssay (NCATS).
# A number with no mark means an inactive call. Records with an inconclusive call do not appear. A call without a number means that no potency is given here. The source made the active and inactive calls. Unless noted, calls come from the whole dose curve.
# Tests used:
# [1] = target: Glucocorticoid receptor (Homo sapiens) (UniProt P04150); assay: GR-GFP Redistribution (AID 450;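 active = compounds whose dose series gives a full or clear partial fitted curve of increased nuclear translocation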; note: potency is the fitted concentration of half-maximal effect); conditions: U2OS GR-GFP nuclear translocation, laser cytometry, 2 h
# [2] = target: Glucocorticoid receptor (Homo sapiens) (UniProt P04150); assay: GR-EFC Redistribution (AID 451); conditions: CHO-K1 GR-EFC translocation, beta-gal luminescence, 2 h; note: potency is the fitted concentration of half-maximal effect
# Procedure, shortened: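 CHO-K1 cells expressing nuclear EA and GR-ED fragments of b-gal; compounds titrated up to 46 uM final, 2 h at 37 C. GR nuclear translocation read as complemented b-gal luminescence after 1 h RT detection.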
# [3] = target: Mitogen-activated protein kinase 10 (Mus musculus) (UniProt Q61831); assay: JNK3 AlphaScreen Assay (AID 530; active = well fitted curve in either direction with a large enough effect, not every such curve was filed as active;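 note: kinase came from lysate of stimulated human HepG2 cells; signal reports phosphorylation of biotinylated GST-cJun 1-79 at Ser73 with 10 µM ATP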); conditions: JNK3 lysate, c-Jun phosphorylation; series mostly up to 57.1 µM
# Procedure, shortened: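 HepG2 lysate (IL-1b/TNFa pre-activated) + biotin-GST-cJun 1-79 + anti-pSer73 cJun; cpd titration, 15 min RT; ATP 10 uM start; Tris pH 7.6, MgCl2, DTT, vanadate; beads in EDTA buffer; AlphaScreen.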
# [4] = target: Cytochrome P450 2C9 (Homo sapiens) (UniProt P11712); assay: qHTS Assay for Inhibitors and Substrates of Cytochrome P450 2C9 (AID 883; active = well fitted curve in the direction sought with a large enough effect; an effect the other way counts as inactive or inconclusive; note: nearly all actives have a fitted effect of over 60% in size); conditions: recombinant CYP2C9, luciferin-H luminescence, 60 min; series mostly up to 57.1 µM
# Procedure, shortened: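 Signal: luciferase luminescence reporting luciferin produced by CYP2C9. Conditions: 10nM enzyme, Luciferin-H 100uM at KM, 25mM KPO4, 37C, 60 min NADPH-driven reaction. Reference: 57uM sulphaphenazole as 100% inhibition.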
# [5] = target: Cytochrome P450 2D6 (Homo sapiens) (UniProt P10635); assay: qHTS Assay for Inhibitors and Substrates of Cytochrome P450 2D6 (AID 891; active = well fitted curve in the direction sought with a large enough effect; an effect the other way counts as inactive or inconclusive;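 note: luciferin methyl ether substrate demethylated by CYP2D6 with NADPH regeneration; nearly all actives have a fitted effect of over 60% in size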); conditions: recombinant CYP2D6, luciferin-ME EGE luminescence; series mostly up to 57.1 µM
# Procedure, shortened: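 Luminescent read-out of luciferin formed by 5 nM human CYP2D6 demethylating 30 uM Luciferin-ME EGE (Km level) over 60 min at room temperature after NADPH regeneration addition. Data normalized to full inhibition by 1.43 uM quinidine.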
# [6] = target: Cytochrome P450 2C19 (Homo sapiens) (UniProt P33261); assay: qHTS Assay for Inhibitors and Substrates of Cytochrome P450 2C19 (AID 899; active = well fitted curve in the direction sought with a large enough effect; an effect the other way counts as inactive or inconclusive; note: nearly all actives have a fitted effect of over 60% in size; note: potency is the fitted concentration of half-maximal effect); conditions: recombinant CYP2C19, luciferin-H EGE luminescence; series mostly up to 57.1 µM
# Procedure, shortened: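 Signal comes from luciferase acting on luciferin released by CYP2C19-mediated hydroxylation of Luciferin-H EGE, 10uM (KM). Assay mix: 5nM enzyme, 50mM KPO4; 60 min at 37C with NADPH regeneration. Data normalized against 57uM ketoconazole.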
# [7] = Validation screen for inhibitors of Lassa infection (AID 463096); conditions: Lassa virus infection, cell-based; series mostly up to 46.1 µM
# [8] = target: Cytochrome P450 3A4 (Homo sapiens) (UniProt P08684); assay: qHTS Assay for Inhibitors and Substrates of Cytochrome P450 3A4 (AID 884; active = well fitted curve in the direction sought with a large enough effect; an effect the other way counts as inactive or inconclusive; note: nearly all actives have a fitted effect of over 50% in size); conditions: recombinant CYP3A4, Luciferin-PPXE luminescence; series mostly up to 57.1 µM
# Procedure, shortened: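 Luminescent readout of luciferin produced by CYP3A4 (20 nM) dealkylation of Luciferin-PPXE, 25 uM (its KM). NADPH-driven reaction ran 60 min at RT after 10 min compound preincubation; data scaled to 57 uM ketoconazole as 100% inhibition.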
# [9] = Confirmation and Secondary Assay for Modulators of Hemoglobin Beta Chain Splicing at IVS2 705 locus (AID 930; active = well fitted curve in the direction sought with a large enough effect; an effect the other way counts as inactive or inconclusive;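 note: HeLa cells stably expressing the EGFP-705 splicing reporter; GFP fluorescence per well restored by corrected splicing of the IVS2-705 intron in EGFP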); conditions: HeLa EGFP-705 splicing reporter, GFP fluorescence, 48 h; series mostly up to 46.1 µM
# Procedure, shortened: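 HeLa IVS2-705 EGFP reporter cells, 500/well, compound 2 d at 37C; correct splicing yields fluorescent EGFP. Control: 500 nM antisense PNA. Read-out: total peak GFP intensity.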
# [10] = target: Alpha-galactosidase (Coffea arabica) (UniProt Q42656); assay: Counterscreen for Glucocerebrosidase Inhibitors: qHTS Assay for Coffee Bean alpha-Galactosidase at pH 4.5 (AID 957; active = well fitted curve in the direction sought with a large enough effect; an effect the other way counts as inactive or inconclusive); conditions: purified coffee bean alpha-galactosidase, fluorogenic substrate; series mostly up to 76.9 µM
# Procedure, shortened: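 Fluorogenic read-out: 4-methylumbelliferone at Ex 365/Em 440 nm after NaOH/glycine stop (pH 10). Enzyme 2 nM, 4-MU-alpha-galactoside 80 uM, citrate buffer pH 4.5, 20 min RT; normalized to no-enzyme and enzyme controls.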
# [11] = target: Alpha-galactosidase (Coffea arabica) (UniProt Q42656); assay: Counterscreen for Glucocerebrosidase Inhibitors: qHTS Assay for Coffee Bean alpha-Galactosidase at pH 5.9 (AID 998; active = well fitted curve in the direction sought with a large enough effect; an effect the other way counts as inactive or inconclusive); conditions: coffee bean alpha-galactosidase enzyme assay; series mostly up to 76.9 µM
# Procedure, shortened: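 Enzyme 2 nM + cpd (0.7 nM–77 uM titration) + 4-MU-alpha-Gal 80 uM, pH 5.9 citrate/Tween-20, RT 20 min, NaOH/glycine stop pH 10, fluor 365/440. Normalized to no-enzyme and full-activity controls; Hill-fit AC50.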
# [12] = Inducers of the Endoplasmic Reticulum Stress Response (ERSR) in human glioma: Validation (AID 504836; active = well fitted curve in the direction sought with a large enough effect; an effect the other way counts as inactive or inconclusive); conditions: human glioma cells, ER stress response reporter; series mostly up to 38.3 µM
# Procedure, shortened: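 Stably transfected U87-MG glioma cells carrying a GRP78-based luciferase sensor; 16 h compound incubation. Luminescence end-point read 10 min after Bright-Glo addition at room temperature.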
# [13] = S16 Schwann cell PMP22 intronic element firefly luciferase assay (AID 624032; active = well fitted curve in the direction sought with a large enough effect; an effect the other way counts as inactive or inconclusive; note: nearly all actives have a fitted effect of over 30% in size); conditions: S16 rat Schwann cells, PMP22 element FLuc, 24 h; series mostly up to 57.5 µM
# Procedure, shortened: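 Rat S16 Schwann cells stably carrying firefly luciferase driven by a PMP22 intronic element, in 10% FBS, treated 24 h at 37 C. ONE-Glo luminescence normalized to PTC124 control and DMSO (0%); curves classed by r2, magnitude and activity.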
# Alpha-galactosidase (Coffea arabica), sequence (Q42656 whole entry, looked up): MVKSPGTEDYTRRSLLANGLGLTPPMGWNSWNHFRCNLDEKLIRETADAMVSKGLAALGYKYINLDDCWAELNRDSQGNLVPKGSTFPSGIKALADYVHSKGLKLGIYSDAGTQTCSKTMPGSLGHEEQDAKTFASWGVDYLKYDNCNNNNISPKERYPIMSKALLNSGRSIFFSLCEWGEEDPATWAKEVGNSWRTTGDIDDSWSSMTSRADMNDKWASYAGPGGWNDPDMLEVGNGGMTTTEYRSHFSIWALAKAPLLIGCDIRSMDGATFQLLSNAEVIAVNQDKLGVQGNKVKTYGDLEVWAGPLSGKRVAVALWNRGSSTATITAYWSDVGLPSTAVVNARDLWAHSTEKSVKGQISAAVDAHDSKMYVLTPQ
# Glucocorticoid receptor (Homo sapiens), sequence (P04150 whole entry, looked up, the tested form may be a part): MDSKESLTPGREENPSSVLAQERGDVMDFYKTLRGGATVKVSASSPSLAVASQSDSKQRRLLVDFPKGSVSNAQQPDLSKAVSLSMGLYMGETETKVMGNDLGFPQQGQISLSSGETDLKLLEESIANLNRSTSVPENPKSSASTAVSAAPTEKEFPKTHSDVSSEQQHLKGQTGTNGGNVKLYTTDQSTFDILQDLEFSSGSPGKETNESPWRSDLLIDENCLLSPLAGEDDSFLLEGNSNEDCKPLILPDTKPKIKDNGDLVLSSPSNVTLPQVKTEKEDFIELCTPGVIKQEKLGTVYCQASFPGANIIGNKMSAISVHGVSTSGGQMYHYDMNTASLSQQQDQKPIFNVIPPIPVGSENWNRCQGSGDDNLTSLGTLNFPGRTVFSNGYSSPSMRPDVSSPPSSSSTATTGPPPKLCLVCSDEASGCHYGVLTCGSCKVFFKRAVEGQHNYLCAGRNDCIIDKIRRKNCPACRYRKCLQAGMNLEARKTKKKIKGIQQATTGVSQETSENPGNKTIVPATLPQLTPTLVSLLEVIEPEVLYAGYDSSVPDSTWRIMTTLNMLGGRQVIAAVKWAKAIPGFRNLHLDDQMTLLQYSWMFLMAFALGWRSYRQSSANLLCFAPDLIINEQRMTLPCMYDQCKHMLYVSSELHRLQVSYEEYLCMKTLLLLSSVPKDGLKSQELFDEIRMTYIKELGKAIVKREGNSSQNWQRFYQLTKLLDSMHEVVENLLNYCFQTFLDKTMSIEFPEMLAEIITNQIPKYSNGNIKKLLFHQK
# Cytochrome P450 2C19 (Homo sapiens), sequence (P33261 whole entry, looked up): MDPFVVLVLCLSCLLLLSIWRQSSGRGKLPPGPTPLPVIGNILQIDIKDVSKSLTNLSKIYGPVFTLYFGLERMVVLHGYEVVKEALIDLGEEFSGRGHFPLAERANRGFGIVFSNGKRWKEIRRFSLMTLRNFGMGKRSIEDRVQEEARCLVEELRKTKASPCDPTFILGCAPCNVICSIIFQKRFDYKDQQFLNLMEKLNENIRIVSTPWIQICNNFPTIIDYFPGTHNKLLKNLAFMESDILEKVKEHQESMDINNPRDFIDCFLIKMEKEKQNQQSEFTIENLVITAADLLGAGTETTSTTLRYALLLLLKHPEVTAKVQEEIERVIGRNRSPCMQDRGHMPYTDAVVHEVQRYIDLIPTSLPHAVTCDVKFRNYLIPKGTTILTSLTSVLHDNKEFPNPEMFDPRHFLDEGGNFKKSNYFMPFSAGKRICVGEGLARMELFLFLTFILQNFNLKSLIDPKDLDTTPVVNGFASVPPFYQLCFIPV
# Cytochrome P450 2D6 (Homo sapiens), sequence (P10635 whole entry, looked up): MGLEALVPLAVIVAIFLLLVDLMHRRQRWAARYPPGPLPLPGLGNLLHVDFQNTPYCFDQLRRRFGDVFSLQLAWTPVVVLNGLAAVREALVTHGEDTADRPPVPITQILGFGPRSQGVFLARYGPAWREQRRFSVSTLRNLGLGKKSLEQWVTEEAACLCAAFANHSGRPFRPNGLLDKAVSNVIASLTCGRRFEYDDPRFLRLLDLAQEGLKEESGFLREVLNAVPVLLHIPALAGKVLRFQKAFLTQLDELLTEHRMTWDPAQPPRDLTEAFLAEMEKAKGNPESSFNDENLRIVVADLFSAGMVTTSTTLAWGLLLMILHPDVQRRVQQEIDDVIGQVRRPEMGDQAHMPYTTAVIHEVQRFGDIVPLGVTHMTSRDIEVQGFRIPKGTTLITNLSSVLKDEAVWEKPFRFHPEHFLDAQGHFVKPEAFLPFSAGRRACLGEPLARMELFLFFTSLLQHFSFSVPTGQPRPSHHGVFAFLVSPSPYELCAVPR
# Cytochrome P450 2C9 (Homo sapiens), sequence (P11712 whole entry, looked up): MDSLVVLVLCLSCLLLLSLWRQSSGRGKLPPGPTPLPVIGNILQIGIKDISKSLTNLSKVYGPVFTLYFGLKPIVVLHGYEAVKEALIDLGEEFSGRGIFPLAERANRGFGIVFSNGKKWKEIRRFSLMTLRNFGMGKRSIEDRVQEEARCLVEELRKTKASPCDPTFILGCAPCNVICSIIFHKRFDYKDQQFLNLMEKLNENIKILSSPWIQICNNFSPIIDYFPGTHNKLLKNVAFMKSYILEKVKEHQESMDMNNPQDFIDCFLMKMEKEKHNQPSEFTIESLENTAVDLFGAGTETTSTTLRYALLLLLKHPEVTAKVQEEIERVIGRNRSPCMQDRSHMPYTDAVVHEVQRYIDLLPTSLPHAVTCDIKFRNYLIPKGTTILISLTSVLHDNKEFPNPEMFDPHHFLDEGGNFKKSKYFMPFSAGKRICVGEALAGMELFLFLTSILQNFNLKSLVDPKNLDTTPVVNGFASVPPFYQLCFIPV
# Cytochrome P450 3A4 (Homo sapiens), sequence (P08684 whole entry, looked up): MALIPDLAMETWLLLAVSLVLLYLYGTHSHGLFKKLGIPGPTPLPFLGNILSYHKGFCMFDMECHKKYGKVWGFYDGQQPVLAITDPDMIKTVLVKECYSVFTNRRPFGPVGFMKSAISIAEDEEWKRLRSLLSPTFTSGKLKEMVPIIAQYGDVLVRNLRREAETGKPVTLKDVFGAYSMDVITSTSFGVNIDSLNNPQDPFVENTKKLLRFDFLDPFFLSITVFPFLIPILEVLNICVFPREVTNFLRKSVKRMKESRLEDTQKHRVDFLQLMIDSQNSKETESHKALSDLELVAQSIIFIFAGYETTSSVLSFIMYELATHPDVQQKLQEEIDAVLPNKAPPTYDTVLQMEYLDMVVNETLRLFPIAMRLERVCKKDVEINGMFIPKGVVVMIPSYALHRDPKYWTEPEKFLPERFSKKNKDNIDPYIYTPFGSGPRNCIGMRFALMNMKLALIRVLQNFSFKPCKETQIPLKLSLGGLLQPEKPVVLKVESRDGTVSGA
smiles,measurement,setting,value
C[C@H]1C(=O)O[C@H]2CCN3CC=C(COC(=O)[C@](C)(O)[C@@]1(C)O)[C@H]23,Potency,[1],> 46 µM
same,Potency,[2],> 46 µM
same,outcome,[3],inactive
same,Potency,[4],inactive
same,Potency,[5],inactive
same,Potency,[6],inactive
N#CC(Cc1ccc(O)c(O)c1)C(=O)N1CCc2ccccc21 (stereo unspecified),Potency,[7],inactive
COc1cc(=O)n(C)c2c(OCC(O)C(C)(C)O)cccc12 (stereo unspecified),Potency,[7],inactive
CSc1nc(N)c2ncn([C@@H]3O[C@H](COP(=O)(O)OP(=O)(O)OP(=O)(O)O)[C@H](O)[C@H]3O)c2n1,Potency,[7],inactive
CC#C[C@]1(O)CC[C@H]2C3CCC4=CC(=O)CCC4=C3[C@@H](c3ccc(N(C)C)cc3)C[C@@]21C (stereo partly specified),Potency,[7],inactive
Nc1ccn([C@@H]2O[C@H](CO)[C@@H](O)[C@@H]2O)c(=O)n1,Potency,[7],inactive
CNC(=O)[C@H]1O[C@@H](n2cnc3c(N)ncnc32)[C@H](O)[C@H]1O,Potency,[7],inactive
CC(C)[C@]1(NC(=O)[C@H]2C=C3c4cccc5[nH]cc(c45)C[C@H]3N(C)C2)O[C@@]2(O)[C@H]3CCCN3C(=O)[C@H](Cc3ccccc3)N2C1=O,Potency,[1],> 46 µM
same,Potency,[2],> 46 µM
same,Potency,[5],inactive
same,Potency,[6],2 µM (active)
C/C=C1\C[C@H](C)[C@](O)(CO)C(=O)OCC2=CCN3CC[C@@H](OC1=O)[C@@H]23,Potency,[1],> 46 µM
same,Potency,[2],> 46 µM
same,outcome,[3],inactive
same,Potency,[4],inactive
same,Potency,[5],inactive
same,Potency,[6],inactive
COc1cc2c(cc1O)CCN[C@H]2C,Potency,[1],> 46 µM
same,Potency,[2],> 46 µM
same,outcome,[3],inactive
same,Potency,[4],inactive
same,Potency,[6],inactive
NC(CCC(=O)NCS(=O)(=O)O)C(=O)O (stereo unspecified),Potency,[7],inactive
CC(O)[C@@H](O)[C@H]1CNc2nc(N)[nH]c(=O)c2N1 (stereo partly specified),Potency,[7],inactive
CCCCCCCCCCCCCCC/C=C/[C@@H](O)[C@H](NC(=O)CCCCCCCCCCCCC)OC (tested in a mixture with another compound),Potency,[7],inactive
CC(C)C1NC(=O)[C@H](CCCCN)NC(=O)[C@@H](Cc2c[nH]c3ccccc23)NC(=O)[C@H](Cc2ccc(O)cc2)NC(=O)[C@H](C)N(C)C(=O)[C@H](Cc2ccccc2)NC1=O (stereo partly specified),Potency,[7],inactive
COc1cc2c(cc1OC)C(c1ccccc1)CN(C)CC2 (stereo unspecified),Potency,[7],inactive
C/C=C1\C(=O)CC2C3CCC4=CC(=O)CC[C@]4(C)C3CC[C@]12C (stereo partly specified),Potency,[7],inactive
CCCCC#Cc1nc(N)c2ncn([C@@H]3O[C@H](C(=O)NCC)[C@@H](O)[C@H]3O)c2n1,Potency,[7],inactive
CC(=O)[C@@]1(O)CC[C@H]2C3CCC4=CC(=O)CC[C@]4(C)C3CC[C@@]21C (stereo partly specified),Potency,[7],inactive
COc1ccc2c(c1O)-c1c(OC)c(OC)cc3c1[C@@H](C2)N(C)CC3,Potency,[1],> 46 µM
same,Potency,[2],> 46 µM
same,Potency,[4],inactive
same,Potency,[8],inactive
same,Potency,[6],inactive
same,outcome,[9],inactive
C[C@H]1CC2[C@@H]3CCC4=CC(=O)C=C[C@]4(C)[C@@]3(Cl)[C@@H](O)C[C@]2(C)[C@@]1(O)C(=O)CO (stereo partly specified),Potency,[7],inactive
COc1c2c(nc3ccccc13)OC(C(C)(O)CO)C2 (stereo unspecified),Potency,[7],inactive
NC(=S)c1ccc[n+]([C@@H]2O[C@@H](COP(=O)([O-])OP(=O)(O)OC[C@H]3O[C@@H](n4cnc5c(N)ncnc54)[C@H](OP(=O)(O)O)[C@H]3O)C(O)C2O)c1 (stereo partly specified),Potency,[7],inactive
O=C(O)CC[C@H](NC(=O)c1ccccc1C(=O)O)C(=O)O,Potency,[7],inactive
CCCCOC(=O)NS(=O)(=O)c1sc(CC(C)C)cc1-c1ccc(Cn2c(CC)nc3c(C)cc(C)nc32)cc1,outcome,[10],inactive
same,outcome,[11],inactive
same,Potency,[7],inactive
same,outcome,[12],inactive
Nc1ncnc2c1c(-c1ccc(Oc3ccccc3)cc1)cn2C1CCCC1,outcome,[11],inactive
same,Potency,[7],inactive
same,outcome,[12],inactive
CC(N)=NCCCC(N)C(=O)O (stereo unspecified),Potency,[7],inactive
C[C@H]1c2cccc(O)c2C(O)=C2C(=O)[C@]3(O)C(O)=C(C(N)=O)C(=O)C(N(C)C)[C@@H]3[C@@H](O)C21 (stereo partly specified),Potency,[7],inactive
CN=C(N)NCCCC(N)C(=O)O (stereo unspecified),Potency,[7],inactive
OC[C@H]1O[C@@H](n2cnc3c(N[C@H]4CC5CCC4C5)ncnc32)[C@H](O)[C@@H]1O (stereo partly specified),Potency,[7],inactive
Nc1nc(Cl)nc2c1ncn2[C@@H]1O[C@H](COP(=O)(O)OP(=O)(O)OP(=O)(O)O)[C@H](O)[C@H]1O,Potency,[7],inactive
NCC1OC(O[C@@H]2[C@H](O)[C@@H](OC3C(O)C(N)CC(N)C3OC3OC(CO)C(O)C(O)C3N)O[C@@H]2CO)C(N)C(O)C1O (stereo partly specified),Potency,[7],inactive
Cc1ccccc1N1CCN(S(=O)(=O)C[C@]23CCC(CC2NC(=O)[C@@H](N)CCS(C)(=O)=O)C3(C)C)CC1 (stereo partly specified),Potency,[7],inactive
CC(C)(C)NCC(O)COc1nsnc1N1CCOCC1 (stereo unspecified),Potency,[7],inactive
Nc1nc(Nc2ccccc2)nc2c1ncn2[C@@H]1O[C@H](CO)[C@H](O)[C@H]1O,Potency,[7],inactive
COc1ccc(CCNC[C@@H](O)c2ccc(O)cc2)cc1OC,Potency,[7],inactive
C[C@]12C[C@H](O)C3[C@@H](CCC4=CC(=O)CC[C@@]43C)[C@@H]1CC[C@@H]2C(=O)CO (stereo partly specified),Potency,[7],inactive
C[C@@H](Oc1ccc(Oc2cnc3ccc(Cl)cc3n2)cc1)C(=O)O,Potency,[7],inactive
O=c1[nH]c(=O)n([C@H]2C[C@H](O)[C@@H](CO)O2)cc1/C=C/Br,Potency,[7],inactive
same,Potency,[13],inactive
